Laboratory results published in PubChem BioAssay AID1159580 (chemical genetic matrix, 2015).
Several values for one entry are separate records, joined by “and”; a condition that tells them apart may be missing. Equal values may be shown once. About 2,000 (36%) of roughly 5,500 compounds were called active. Roughly 18% stayed inconclusive and do not appear here. Rule as the data show it: active = normalized growth mostly below about 0.91 (no sharp cut-off); inconclusive = no clear call, values can overlap the other calls; inactive = mostly above about 0.92. Some of the results follow. A structure can be active in one record and inactive in another.

Assay: chemical genetic growth profiling, strain panel (AID 1159580);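 also: tested at 20 µM; growth read once vehicle control cultures reached saturation at 30 °C; 1 = growth at the plate median or of vehicle wells; lower values mean less growth of the strain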
Details: S. cerevisiae deletion strains, growth OD

Measured: normalized growth

O=C1c2c(O)ccc(O)c2C(=O)c2c(NCCNCCO)ccc(NCCNCCO)c21
1.03 (inactive) and 0.713 (active): locus YHR030C, strain SLT2, stronger effect = lower value
0.968 (inactive) and 0.9 (active): locus YAL013W, strain DEP1, stronger effect = lower value
active: locus YAL021C, strain ccr4, stronger effect = lower value 0.499 | locus YAL026C, strain drs2, stronger effect = lower value 0.363 | locus YAL030W, strain snc1, stronger effect = lower value 0.839 | locus YBL061C, strain skt5, stronger effect = lower value 0.81 | locus YBR009C, strain hhf1, stronger effect = lower value 0.831 | locus YBR023C, strain chs3, stronger effect = lower value 0.868 | locus YBR231C, strain swc5, stronger effect = lower value 0.84 | locus YBR279W, strain paf1, stronger effect = lower value 0.669 | locus YCL011C, strain gbp2, stronger effect = lower value 0.894 | locus YCL016C, strain dcc1, stronger effect = lower value 0.385 | locus YCL061C, strain MRC1, stronger effect = lower value 0.868 | locus YCR088W, strain abp1, stronger effect = lower value 0.828 | locus YDL005C, strain med2, stronger effect = lower value 1.12 [resistant] | locus YDL192W, strain arf1, stronger effect = lower value 0.889 | locus YDR069C, strain doa4, stronger effect = lower value 0.684 | locus YDR137W, strain rgp1, stronger effect = lower value 0.572 | locus YDR159W, strain sac3, stronger effect = lower value 0.788 | locus YDR195W, strain ref2 0.764 | locus YDR297W, strain sur2, stronger effect = lower value 0.885 | locus YDR335W, strain msn5, stronger effect = lower value 0.821 | locus YDR388W, stronger effect = lower value 0.892 | locus YDR392W, strain spt3, stronger effect = lower value 1.28 [resistant] | locus YEL003W, strain gim4, stronger effect = lower value 0.878 | locus YEL037C, strain rad23, stronger effect = lower value 0.818 | locus YEL061C, strain CIN8 (second series), stronger effect = lower value 0.896 | locus YER015W, strain faa2, stronger effect = lower value 0.865 | locus YER016W, strain bim1, stronger effect = lower value 0.793 | locus YER111C, strain swi4, stronger effect = lower value 0.397 | locus YFR010W, strain ubp6, stronger effect = lower value 0.564 | locus YGL167C, strain pmr1, stronger effect = lower value 0.619 | locus YGL173C, strain kem1, stronger effect = lower value 0.57 | locus YGL240W, strain doc1, stronger effect = lower value 0.696 | locus YGL253W, strain hxk2, stronger effect = lower value 0.738 | locus YHR027C, strain rpn1, stronger effect = lower value 0.756 | locus YHR142W, strain chs7, stronger effect = lower value 0.582 | locus YJL092W, strain hpr5, stronger effect = lower value 0.609 | locus YJL095W, strain BCK1 (second series), stronger effect = lower value 0.482 | locus YJL115W, strain asf1, stronger effect = lower value 0.321 | locus YJL129C, strain trk1, stronger effect = lower value 0.306 | locus YJL164C, strain tpk1, stronger effect = lower value 0.735 | locus YJL166W, strain qcr8, stronger effect = lower value 0.858 | locus YJR043C, strain POL32, stronger effect = lower value 0.779
inactive: locus YAL040C, strain CLN3, stronger effect = lower value 1.06 | locus YBR021W, strain FUR4, stronger effect = lower value 0.941 | locus YBR171W, strain sec66, stronger effect = lower value 0.911 | locus YBR229C, strain ROT2, stronger effect = lower value 1.03 | locus YCL029C, strain bik1, stronger effect = lower value 1.01 | locus YCL061C, strain MRC1 (second series), stronger effect = lower value 0.983 | locus YCL069W, strain vba3, stronger effect = lower value 0.946 | locus YDL035C, strain GPR1, stronger effect = lower value 0.976 | locus YDL040C, strain nat1, stronger effect = lower value 1.03 | locus YDL074C, strain BRE1, stronger effect = lower value 0.897 | locus YDL101C, strain DUN1, stronger effect = lower value 1.01 | locus YDL134C, strain PPH21, stronger effect = lower value 0.977 | locus YDL185W, strain tfp1, stronger effect = lower value 0.943 | locus YDR001C, strain nth1, stronger effect = lower value 1.01 | locus YDR101C, strain arx1, stronger effect = lower value 1.04 | locus YDR150W, strain NUM1, stronger effect = lower value 0.993 | locus YDR162C, strain NBP2, stronger effect = lower value 0.921 | locus YDR318W, strain mcm21, stronger effect = lower value 0.982 | locus YDR334W, strain swr1, stronger effect = lower value 0.981 | locus YDR363W, strain ESC2, stronger effect = lower value 0.919 | locus YDR502C, strain sam2, stronger effect = lower value 0.983 | locus YEL061C, strain CIN8, stronger effect = lower value 1.02 | locus YER002W, strain NOP16, stronger effect = lower value 1.05 | locus YER110C, stronger effect = lower value 1.07 | locus YER155C, strain BEM2 (second series), stronger effect = lower value 0.965 | locus YER155C, strain BEM2, stronger effect = lower value 1.04 | locus YER167W, strain BCK2, stronger effect = lower value 0.96 | locus YGL078C, strain dbp3, stronger effect = lower value 0.942 | locus YGL086W, strain mad1, stronger effect = lower value 1.01 | locus YGL227W, strain vid30, stronger effect = lower value 1.08 | locus YGL248W, strain PDE1, stronger effect = lower value 1.02 | locus YGR078C, strain PAC10, stronger effect = lower value 1.01 and 1.07 | locus YGR135W, strain pre9, stronger effect = lower value 0.942 | locus YGR252W, strain gcn5, stronger effect = lower value 0.924 | locus YHR013C, strain ard1, stronger effect = lower value 0.878 | locus YHR079C, strain IRE1 (second series), stronger effect = lower value 1 | locus YHR079C, strain IRE1, stronger effect = lower value 0.951 | locus YHR094C, strain hxt1, stronger effect = lower value 1.05 | locus YHR129C, strain ARP1, stronger effect = lower value 1.02 | locus YHR200W, strain rpn10, stronger effect = lower value 0.985 | locus YIL066C, strain RNR3, stronger effect = lower value 0.992 | locus YIL073C, strain SPO22, stronger effect = lower value 0.917 | locus YIL125W, strain kgd1, stronger effect = lower value 0.986 | locus YIR030C, strain dcg1, stronger effect = lower value 1.02 | locus YJL134W, strain LCB3, stronger effect = lower value 1.04 | locus YJL154C, strain vps35, stronger effect = lower value 1.05 | locus YJL168C, strain set2, stronger effect = lower value 1.05 | locus YJL187C, strain SWE1 (second series), stronger effect = lower value 0.968 | locus YJL187C, strain SWE1, stronger effect = lower value 0.997
0.916 (inactive) and 0.755 (active): locus YJL095W, strain BCK1, stronger effect = lower value
